# Shown are actives, neighbours in structure and some others; about 6.7% of the full set was active somewhere.
# C diff growth – inhibitors of Clostridium difficile growth; Clostridium difficile clinical isolate growth, OD600, 24 h; active compounds read low; growth activity, negative = inhibition, % at 16 µg/mL (by protocol); hit rate 0.25% among 86,000; AID 1259249;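 active = mean growth activity at or below -80% and every replicate also at or below -80%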;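 also: 0% = DMSO wells and -100% = levofloxacin 16 µg/mL wells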
# T cruzi growth – inhibitors of T. cruzi proliferation | hit rate 5.9% among 77,000 | inhibition, % at 8.34 µM | T. cruzi beta-gal in NIH3T3, GalScreen luminescence, 90 h | AID 624255;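 active = mean inhibition above about 93%, with at least 55% of replicates each passing it, limit read from the data, passing the limit was not always enough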
# Pf Dd2 inh – blocks growth of Plasmodium falciparum Dd2 parasites; P. falciparum Dd2 growth, SYBR Green, 72 h; active compounds read low; activity change, % at 10 µM; hit rate 2.3% among 94,000; AID 1159554; in the data active = activity change below about -80%
# The depositor's hits bear a star; / = no result given; ! = a repeat was not active.
SMILES,C diff growth,T cruzi growth,Pf Dd2 inh
CO[C@@H]1CN(C)C(=O)c2cc(NS(=O)(=O)c3cn(C)cn3)ccc2OC[C@H](C)N(Cc2cccc(F)c2)C[C@@H]1C,/,/,-14
C[C@@H]1CN([C@H](C)CO)C(=O)c2cc(NC(=O)C3CCCCC3)ccc2O[C@@H](C)CCCCO[C@@H]1CN(C)C(=O)Nc1cccc2ccccc12,7,64,-91*
O=C(C[C@@H]1C[C@H]2c3cc(NS(=O)(=O)c4ccccc4)ccc3O[C@H]2[C@@H](CO)O1)N1CCOCC1,-8,46,-2
COc1ccc(-c2ccc([C@@H]3[C@@H](CO)N4C(=O)CN(C(=O)C5CCCC5)C[C@@H]34)cc2)cc1,-9,/,-86*
CN(C)C(=O)c1cccc(-c2ccc([C@H]3[C@@H](C#N)N(C(=O)C4CC4)[C@@H]3CO)cc2)c1,-9,16,5
COc1ccc(NC(=O)N(C)C[C@H]2OCc3ccccc3-c3c(n(C)c4ccccc34)C(=O)N([C@@H](C)CO)C[C@H]2C)c(OC)c1,-16,57,-89*
COc1ccc(NC(=O)Nc2ccc3c(c2)C(=O)N([C@H](C)CO)C[C@@H](C)[C@@H](CN(C)Cc2ccc4c(c2)OCO4)OCCCC[C@H](C)O3)cc1,12,92,-72
COCC#Cc1ccc([C@@H]2[C@@H](CO)N3CCCCN(S(=O)(=O)c4ccccc4C)C[C@@H]23)cc1,7,30,5
C[C@@H]1CN([C@H](C)CO)C(=O)Cc2cc(NC(=O)Nc3ccc(F)cc3)ccc2O[C@H]1CN(C)Cc1ccc(C(=O)Nc2ccccc2N)cc1,9,/,-39
CC(C)CC#Cc1ccc2c(c1)O[C@H](CN(C)C(=O)Cc1ccncc1)[C@H](C)CN([C@H](C)CO)S2(=O)=O,5,74,-12
CN(C)CCCNC(=O)C[C@@H]1CC[C@@H]2[C@H](COc3ccc(NC(=O)c4ccccc4F)cc3C(=O)N2C)O1,-3,-2,11
COCC(=O)Nc1ccc2c(c1)C(=O)N(C)C[C@H](OC)[C@H](C)CN(Cc1cccc(F)c1)[C@@H](C)CO2,/,41,-82*
C[C@@H]1CCCCO[C@@H](CN(C)S(=O)(=O)c2ccc(F)cc2)[C@H](C)CN([C@H](C)CO)C(=O)c2cc(NC(=O)Nc3cccc4ccccc34)ccc2O1,-5,90,-82*
CO[C@@H]1CN(C)C(=O)c2ccc(NC(=O)Nc3cccc(F)c3)cc2OC[C@H](C)N(C(=O)Nc2c(C)noc2C)C[C@H]1C,/,/,6
CC(C)C(=O)Nc1ccc2c(c1)C(=O)N(C)[C@@H]1CC[C@H](CC(=O)NCc3ccccc3F)O[C@H]1CO2,-3,5,4
C[C@@H]1CN([C@@H](C)CO)C(=O)Cc2cc(NS(=O)(=O)c3cn(C)cn3)ccc2O[C@H]1CN(C)Cc1ccc(C(=O)Nc2ccccc2N)cc1,6,/,-21
C[C@@H]1CN([C@H](C)CO)C(=O)c2cc(NC(=O)Cc3ccccc3)ccc2O[C@@H]1CN(C)S(C)(=O)=O,-4,12,18
COc1cccc(C#Cc2ccc([C@@H]3[C@@H](CO)N(C(=O)C4CCCCC4)[C@H]3C#N)cc2)c1,1,88,-78
C[C@@H]1CN([C@@H](C)CO)C(=O)c2cccc(NC(=O)CCCCCC(=O)Nc3ccccc3N)c2O[C@@H]1CN(C)Cc1ccc2c(c1)OCO2,-3,/,-89*
COCC#Cc1ccc([C@@H]2[C@H](CO)N3CCCCN(Cc4cccnc4)C[C@@H]23)cc1,0,10,-9
Cc1ccc(S(=O)(=O)N(C)C[C@H]2OCCCC[C@H](C)Oc3ccc(NC(=O)Nc4ccccc4)cc3C(=O)N([C@@H](C)CO)C[C@H]2C)cc1,9,-17,-91*
C[C@@H]1CN([C@@H](C)CO)S(=O)(=O)c2ccc(C#Cc3ccncc3)cc2O[C@H]1CN(C)S(=O)(=O)c1ccc(F)cc1,2,90,-86*
COc1ccc(C#Cc2cnc3c(c2)C(=O)N([C@@H](C)CO)C[C@H](C)[C@@H](CN(C)C(=O)CN(C)C)O3)cc1,-11,37,-64
CCNC(=O)C[C@@H]1CC[C@H]2[C@@H](COc3ccc(NC(=O)Nc4ccccc4C)cc3C(=O)N2C)O1,-5,-34,-4
CO[C@H]1CN(C)C(=O)c2ccc(NC(=O)c3ccc(-c4ccccc4)cc3)cc2OC[C@H](C)NC[C@@H]1C,-9,/,-44
Cc1ccc(S(=O)(=O)Nc2ccc3c(c2)CC(=O)N([C@@H](C)CO)C[C@H](C)[C@@H](CN(C)Cc2ccc(C(=O)Nc4ccccc4N)cc2)O3)cc1,1,/,-85*
CC(C)CC#Cc1ccc2c(c1)O[C@H](CN(C)C(=O)C1CCOCC1)[C@H](C)CN([C@H](C)CO)S2(=O)=O,11,84,-11

# From PubChem BioAssay
